# Screens deposited in PubChem by Center for Chemical Genomics, University of Michigan.
# Dicer processing = inhibitors of human Dicer processing of pre-microRNA. Q9UPY3. AID 1347074. cat-ELCCA pre-miR-21 Dicer processing, chemiluminescence; stronger effect = higher value. 47,000 tested, 6% active. z-score at 25 µM; in the data active = z-score above about 3, passing the limit was not always enough;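 note: plate controls were vehicle for no effect and no enzyme for full effect; higher signal means more uncleaved substrate so more Dicer inhibition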
# * = called active by the depositor; ! = a repeat was not active. Many of the other results were omitted from the sample, so hits are more common in it than they were.
SMILES,Dicer processing
Cc1cc(-c2noc(COc3ccc(F)cc3)n2)c2ccccc2n1,0.85
Cc1cc(C(=O)N(c2ccccc2)C(C)C2CC2)c(Cl)cc1Cl (stereo not given),0.47
COc1ccc(C2C(C#N)=C3N=C(N)c4ccccc4N3C3=C2C(=O)CC(C)(C)C3)cc1 (stereo not given),-1.2
CNC(=S)N/N=C(\C)c1ccc(OC)cc1,2.4
Cn1cnnc1SCCC(=O)Nc1ccccc1,-0.17
Cc1nn(C)cc1CNC(=O)c1cnn2c1NC(c1ccc(Br)cc1)CC2C(F)(F)F (stereo not given),0.99
CN(C)/C=C1\N=C(c2cccnc2Oc2ccc(Cl)cc2)OC1=O,19*
COc1ccc(CC(=O)c2ccc(C(=O)Cc3ccc(OC)c(OC)c3)cc2)cc1OC,1.2
CCOC(=O)c1cc(C)nc2ccc(Br)cc12,-0.87
CN1N=C(SCc2ccc(Cl)cc2Cl)Sc2c1cnn(C)c2=O,-0.66
CN(C)S(=O)(=O)N(CC(=O)Nc1c(F)cccc1F)c1ccccc1,-1.8
CC(C)C(N)C(O)(c1ccccc1)c1ccccc1 (stereo not given),3.9*
Cc1ccc2nc(/C=C/c3ccco3)oc(=O)c2c1,11*
Cc1nonc1NC(=O)N1CCOCC1,5.9*
N#C/C(=C\c1ccc(-c2cc(C(F)(F)F)cc(C(F)(F)F)c2)o1)C(=O)NCCc1c[nH]c2ccccc12,-0.31
Nc1nc(Nc2ccc(F)cc2)sc1C(=O)c1ccc(F)cc1,1.5
COc1ccc(-n2c(C)cc(C(=O)O)c2C)cc1,1
O=C(Nc1cc(Cl)ccc1O)c1cccs1,1.3
NS(=O)(=O)C1CCS(=O)(=O)C1 (stereo not given),0.05
CCn1c2ccccc2c2cc(C3C(C(=O)OCCOC)=C(C)NC4=C3C(=O)CCC4)ccc21 (stereo not given),3.6*
COC(=O)c1cn(CCOc2ccc(F)cc2)c2ccccc12,2.2
CCOC(=O)CN1C(=O)C(O)(CC(=O)c2ccc(C)cc2C)c2ccccc21 (stereo not given),1.3
COC(=O)c1cccn1S(=O)(=O)c1cc(C(F)(F)F)cc(C(F)(F)F)c1,-1
O=C(CSc1ccccn1)Nc1c(C(=O)C2CC2)oc2ccccc12,1.4
CCOC(=O)C1=C(C)Nc2nc3ccccc3n2C1/C=C/c1ccccc1 (stereo not given),3.8*
SMILES,Dicer processing
COc1cc(C2C(C#N)=C(N)Oc3cc(O)ccc32)ccc1OCc1ccccc1 (stereo not given),1.8
CCCCCCCNc1c2c3c(cccc3n(C)c1=O)C(=O)c1ccccc1-2,-0.78
Cc1n(CC(=O)c2ccc(C(C)(C)C)cc2)c2ccccc2[n+]1C,4.9*
COc1cc(C2C3=C(CCCC3=O)Nc3nc(SCc4ccccc4Cl)[nH]c(=O)c32)ccc1O (stereo not given),2.6
Fc1ccc(-c2nnc3ccc4ccccc4n23)cc1,-0.03
Cc1onc(-c2ccccc2)c1NC(=O)NN(C)c1ccc(C(F)(F)F)cc1[N+](=O)[O-],-0.75
COc1cccc(/C=N/NC(=O)CN2C(=O)CSc3ccccc32)c1,3.2*
O=C(Nc1ccccc1)N1CCCc2ccccc21,3.2*
Cc1ccc(S(=O)(=O)Nc2cc(Cl)c3oc(=O)sc3c2)c(C)c1,12*
Nc1sc(-c2ccccc2)cc1C(=O)N/N=C/c1cccs1,-1.1
Cc1ccc(N2C(=O)CSC23CCCCC3)cc1C,0.07
c1ccc(Cn2c(NCc3cccs3)nc3ccccc32)cc1,3*
COC(=O)c1cc(S(=O)(=O)NCc2ccc(Cl)cc2Cl)oc1C,-0.84
O=C(Nc1ccccc1-c1nc(-c2ccc(Cl)cc2)no1)c1ccc(Cl)c(Cl)c1,-1.6
Cc1ccc(CNC(=O)C2Sc3nnc(C)n3NC2c2ccc(C)cc2)cc1 (stereo not given),0.79
COC(=O)c1ccc(S(=O)(=O)Nc2ccc(N3CCOCC3)cc2)n1C,3.6*
Cc1cc(I)c(S(N)(=O)=O)cc1C,-0.41
Cc1ccc(S(=O)(=O)CCSC2=CC(=O)CC(C)(C)S2)cc1,-3.2
COc1ccc(-c2cc3ncc(C(=O)c4ccccc4O)cn3n2)cc1,-0.72
Cc1cc(C)c2c(N)c(C(=O)NN)sc2n1,-1.3
Cc1cc(C)cc(NS(=O)(=O)c2ccc3[nH]c(=O)[nH]c3c2)c1,-0.23
NN/C(N)=N/C(N)=Nc1ccccc1F,2
O=C1CCCC2=C1C(c1ccc(F)cc1)N(C(=O)c1ccccc1)c1ccccc1N2 (stereo not given),-0.87
O=C(CSc1nc(SCC(=O)c2ccccc2Cl)c2ccccc2n1)c1ccccc1Cl,1.2
CCOC(=O)Cc1csc(NC(=O)CCC2CCCCC2)n1,-1.1
SMILES,Dicer processing
O=C(Nc1sc2c(c1C(=O)O)CCC2)c1cccnc1,-0.44
COCc1nnc(NC(=O)COc2ccc(Cl)cc2)s1,0.02
Cc1cc(C)n2nc(C(=O)N3CCOCC3)nc2n1,4.4*
CN1CCN(c2cc(C(F)(F)F)nc3ccc(F)cc23)CC1,-1.2
CC(C)(C)CC(C)(C)NC(=O)c1cccnc1Oc1ccccc1,-0.45
Nc1nonc1-c1nc2ccccc2n1CC(=O)Nc1ccc(Cl)cc1,-0.74
CCCCNC(=O)N1CCC(n2cccc2)CC1,-0.55
Cc1cc(Oc2ccnc3cc(Cl)ccc23)cc(C)c1Cl,-0.76
COC(=O)c1cc(S(=O)(=O)C(C)C)c(S(C)(=O)=O)s1,-0.98
Cn1c(-c2ccc(Cl)cc2)cnc1NCc1ccc(F)cc1,2.6
COc1cc(OC)cc(C(=O)Nc2nc3c(s2)Cc2cc(OC)ccc2-3)c1,-0.47
CC(=O)CCC1C(C#N)C(C(C)C)CCC1(C)OC(C)=O (stereo not given),-0.8
O=C(CN1C(=O)c2cccc3cccc(c23)C1=O)N1CCOCC1,0.47
CC(C(=O)NNC(=O)C1CC1)n1nnc(-c2cc(C(F)(F)F)cc(C(F)(F)F)c2)n1 (stereo not given),-5.9
N#Cc1nc(COc2cccc(Cl)c2)oc1N1CCCCC1,3.9*
COCCOC(=O)C1=C(C)NC2=C(C(=O)CC(c3ccc(OC)c(OC)c3)C2)C1c1ccc(F)cc1 (stereo not given),1.1
CC1=C(C(=O)OCc2ccccc2)C(c2cccnc2)C2=C(CC(C)(C)CC2=O)N1 (stereo not given),2.5
CC1=NN(c2ccccc2)C(=O)/C1=C1/SC(C(=O)c2ccccc2)=NN1c1ccccc1,159
Nc1nc(SCC(=O)NCCCO)nc2sc3c(c12)CCCC3,0.12
COc1ccccc1N1CCN(S(=O)(=O)c2ccc(-c3ccno3)s2)CC1,2.2
CC(=NCc1ccc(C#N)cc1)c1ccccc1O,0.61
CCN(CC)C(=O)Cn1nc(C)c2ccccc2c1=O,0.39
O=C1CC(NCCc2c[nH]c3ccccc23)C(=O)N1c1cccc(Cl)c1 (stereo not given),0.63
O=C(Nc1ccccc1Cl)N1CCCN(c2ncccc2[N+](=O)[O-])CC1,1.4
CCCCOc1ccc(C2c3c(oc4ccccc4c3=O)C(=O)N2c2ccccn2)cc1OCC (stereo not given),4.6*
COc1cc(SC)c(OC)cc1SC,0.64
Cc1ccc(Cn2ncc(Br)c2/C=N/NC(=S)NC(C)(C)C)cc1,-0.09
CCOC(=O)NC(Nc1cc(Cl)ccc1OC)(C(=O)OCC)C(F)(F)F (stereo not given),2.7
Cc1ccc(Sc2cc(N3CCOCC3)c(C)cc2[N+](=O)[O-])cc1,-1.2
O=C(Nc1ccccc1F)NC1CCCc2ccccc21 (stereo not given),4.6*
